Source: PubChem
Sfp PPTase inh: qHTS Assay for Inhibitors of Bacillus subtilis Sfp phosphopantetheinyl transferase (PPTase). 4'-phosphopantetheinyl transferase ffp (Bacillus subtilis), Q9F4F7. Biochemical Sfp PPTase activity, qHTS. Potency, µM, hits mostly inhibitors. 3.5% of 310,000 active. AID 1490, 2009;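 note: the enzyme is Sfp with the accession as filed and its product quenches rhodamine fluorescence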
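Fluorescence-quenching assay with 15 nM Sfp, 5 uM rhodamine-CoA and 12.5 uM BHQ-2-labelled ybbR peptide in pH 7.6 Hepes/MgCl2 buffer. Enzyme was pre-incubated with compound for 15 min at room temperature. Rate was taken from the 30-min fluorescence change (525/598 nm).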
G9a block: qHTS Assay for Inhibitors of Histone Lysine Methyltransferase G9a; Potency, µM (series often up to 102 µM), usual class: inhibitors; Histone-lysine N-methyltransferase EHMT2 (Homo sapiens), Q96KQ7; 8.8% of 350,000 active; G9a H3K9 monomethylation, AlphaScreen, 2 h; note: nearly all actives have a fitted effect of over 75% in size
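Quantitative HTS format: methyltransferase activity on a biotin-tagged H3K9 peptide is measured by AlphaScreen, using a rabbit anti-monomethyl-H3K9 antibody with streptavidin donor and anti-IgG acceptor beads. Final levels are 20 nM enzyme, 500 nM peptide, 20 uM SAM; 2 h RT.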
BAZ2B inh: qHTS Assay for Inhibitors of BAZ2B; Bromodomain adjacent to zinc finger domain protein 2B (Homo sapiens), Q9UIF8; AlphaScreen BAZ2B-H3K14Ac peptide displacement; Potency, µM (highest dose often 114 µM), most hits filed as inhibitors; 4.4% of 360,000 active; note: nearly all actives have a fitted effect of over 60% in size
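BAZ2B 50 nM plus b-H3(5-23)K14Ac 50 nM, PBS pH 7.4/0.01% Tween-20, 30 min RT; compound added (max 110 uM), 30 min RT; streptavidin donor/Ni-chelate acceptor beads 10 ug/mL final, 20 min dark; AlphaScreen read.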
HP1b chromo inh: HTS for Inhibitors of HP1-beta Chromodomain Interactions with Methylated Histone Tails; Chromobox protein homolog 1 (Homo sapiens), P83916; AlphaScreen HP1-beta / biotin-H3K9me3 peptide binding; Potency, µM (doses to about 114 µM), usual class: inhibitors; 0.56% of 390,000 active; note: nearly all actives have a fitted effect of over 70% in size
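Compound inhibition of the preformed complex between 50 nM HP1-beta and 50 nM biotinylated H3K9me3 peptide was read by AlphaScreen. Buffer was PBS pH 7.4 with 0.01% Tween-20. Incubations ran 30 min at room temperature, with 10 ug/mL donor/acceptor beads.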
JMJD2A Tudor inh: qHTS Assay for Inhibitors of JMJD2A-Tudor Domain; Lysine-specific demethylase 4A (Homo sapiens), O75164; AlphaScreen JMJD2A-Tudor / H3K4me3 peptide binding; Potency, µM (titrated, usually from 114 µM), actives largely listed as inhibitors; 4.4% of 390,000 active; AID 504339, 2011; note: nearly all actives have a fitted effect of over 50% in size
L3MBTL1 inh: qHTS Assay for the Inhibitors of L3MBTL1. AID 485360, 2010. AlphaScreen L3MBTL1–H3K9me1 peptide binding. Potency, µM (top dose mostly 57.1 µM), hits mostly inhibitors. 0.66% of 230,000 active. Lethal(3)malignant brain tumor-like protein 1 (Homo sapiens), Q9Y468; note: nearly all actives have a fitted effect of over 60% in size
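L3MBTL1 (50 nM) pre-complexed 30 min with biotinylated H3(1-15)K9me1 peptide (75 nM), then compounds added for 30 min at room temperature; AlphaScreen streptavidin donor/nickel chelate acceptor beads (10 ug/mL final) read after 30 min dark incubation.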
Numbers stand for hits; – = inactive; ? = inconclusive; · = not tested or not shown; ! = not active in a repeat; [ ] = another dose, or the depositor's remark. This is a sample that favours compounds with a hit; in the whole collection about 12% have one here. Calls come from the whole dose curve; as a rule, active = well fitted curve in the direction sought with a large enough effect; inconclusive = small, poorly fitted or top-dose-only effect, or another doubt; inactive = no such curve, though single readings can be large; an effect the other way counts as inactive or inconclusive.

SMILES | Sfp PPTase inh | G9a block | BAZ2B inh | HP1b chromo inh | JMJD2A Tudor inh | L3MBTL1 inh
CCc1c(-c2ccccc2)nc2ccccc2c1C(=O)NCc1ccc(C)cc1 | · | – | – | – | – | ·
CC(C)Cn1c(=O)c2sccc2n2c(CCCC(=O)N3CCN(c4ccc(F)cc4)CC3)nnc12 | · | – | – | – | – | ·
O=C(Nc1ccc(Nc2ccccc2)cc1)c1ccc(Br)o1 | – | 35µM | 22µM | ? | 40µM | –
CCNc1nc(C#N)nc(Nc2ccccc2)n1 | · | · | · | – | – | ·
Cc1ccc(CNC(=O)c2c[nH]n3c(=O)c(Cc4ccc(Cl)cc4)c(C)nc23)cc1 | · | – | – | – | – | ·
CCCCCCC(=O)N(O)C1CC(=O)N(c2ccc(F)cc2)C1=O (stereo unspecified) | 20µM | · | – | 35.5µM | 50.1µM | –
CC(C)(C)c1ccc(-c2n[nH]c(=S)n2/N=C/c2ccncc2)cc1 | – | 2.51µM | – | – | ? | –
CCc1ccc(C(C)NC(=O)c2cccs2)cc1 (stereo unspecified) | · | · | · | – | – | ·
CCn1c(SCc2ccc(F)cc2Cl)nc(=O)c2c(C(=O)OC)cc(C3CC3)nc21 | · | – | – | – | – | ·
CC(=O)N1CCN(C(=O)C(Cc2ccccc2)NC(=O)c2ccccc2)CC1 (stereo unspecified) | · | –[12.7 µM] | – | – | – | –
CC(=O)c1cccc(NC(=O)Cc2ccc(NC(=O)N3CCCCc4ccccc43)cc2)c1 | · | – | – | – | – | ·
CCC/C=C(\CCC)C(NC(=O)c1ccccc1)c1ccccc1 (stereo unspecified) | – | · | · | · | · | ·
CCc1ccc(NC(=O)Cn2c(=O)n(CCCCC(=O)NCc3ccccc3Cl)c(=O)c3ccccc32)cc1 | · | – | – | – | – | ·
CN(CCC#N)C(=O)COC(=O)c1ccc2[nH]c3c(c2c1)CCCC3 | – | – | ? | – | – | ·
Cc1cccc(OCC(=O)N(Cc2cccc(Cl)c2)Cc2ccco2)c1C | · | – | – | – | – | ·
COc1ccc(CN(C)C(=O)C(CCSC)NS(=O)(=O)c2ccc3c(c2)OCCO3)c(OC)c1OC (stereo unspecified) | · | · | · | – | – | ·
Fc1cccc(/C=N/Nc2nncc3ccccc23)c1 | – | – | – | – | 20µM | ·
O=C(c1cccc2ccccc12)N1CCCCC1 | – | – | – | – | – | ·
C/C=C/c1ccc(OCc2cc(=O)n3cc(C)ccc3n2)c(OC)c1 | – | · | ? | – | – | –
c1ccc2c(Cc3c[nH]c4ccccc34)c[nH]c2c1 | – | 8.9µM! | · | · | · | ·
CCCN(CCC)S(=O)(=O)c1ccc(C(=O)Nc2nnc(COC)o2)cc1 | – | – | ? | – | – | –
CC(C)N(CCNCC(O)COc1ccc(C(C)(C)c2ccccc2)cc1)C(C)C (stereo unspecified) | ? | 20µM | 50µM | – | 5.6µM | –
COc1ccc(C2C(C#N)=C(N)Oc3cc(O)ccc32)cc1Cl (stereo unspecified) | – | ? | – | – | – | –
CC(C)[C@H]1c2ccc(F)cc2CC[C@@]1(CCN(C)CCCc1nc2ccccc2[nH]1)OC(=O)C1CC1 | 45µM | 13µM | · | · | · | ·
COc1cc(O)c(/C=N/NC(=O)c2ccncc2)c(OC)c1[N+](=O)[O-] | – | – | 7.94µM | – | 50.1µM | ·
SMILES | Sfp PPTase inh | G9a block | BAZ2B inh | HP1b chromo inh | JMJD2A Tudor inh | L3MBTL1 inh
CCCCCC(O)/C=C/C=O (stereo unspecified) | – | · | · | · | · | ·
CCc1ccc(CNC(=O)COc2cc(=O)n(CC)c3ccccc23)cc1 | · | ? | – | – | – | ·
COc1cccc(Nc2nnc(SCc3nc4ccccc4s3)s2)c1 | – | 10µM | – | – | – | –
Cc1nn2c(=O)cc(COC(=O)c3ccccc3NC(=O)C(C)C)nc2s1 | · | –[12.7 µM] | – | – | – | ·
CCN(CC)CCOC(=O)c1ccc(NC(=O)c2cc3c(=O)n(CC)c4ccccc4c3s2)cc1 | · | ? | – | – | – | ·
Cc1ccc(NC(=O)CNc2ccccc2N2CCCC2=O)cc1S(=O)(=O)N1CCOCC1 | · | 45µM | – | – | – | –
COc1ccc(/C=N/N2CCOCC2)cc1O | – | – | – | – | – | –
CCOc1ccc(N=c2cc(-c3ccc(OC)cc3)oc3ccccc23)cc1 | – | 25.1µM | 12.6µM | 25.1µM | 15.8µM | ?
CCOc1ccccc1NC(=O)Cn1nnc2sc3c(c2c1=O)CCC(C(C)(C)C)C3 (stereo unspecified) | · | – | – | – | – | ·
CCOC(=O)N1CCN(C(=O)Nc2sc3nc4n(c(=O)c3c2C)CCC(C)CC4)CC1 (stereo unspecified) | – | 31.6µM | – | – | – | –
COc1ccc(-n2c(=S)[nH]c3cc(C(=O)NCCCN4CCOCC4)ccc3c2=O)cc1 | – | 28µM | – | – | – | ·
CC(=O)C1=C(O)C(=O)N(c2ccc(Br)cn2)C1c1ccc(Br)cc1 (stereo unspecified) | ? | 56.2µM | ? | – | 22.4µM | –
Cc1c(NC(=O)Nc2ccc([N+](=O)[O-])cc2)c(=O)n(-c2ccccc2)n1C | – | – | – | – | 16µM | ·
CC(C)CC(COCc1ccc([N+](=O)[O-])cc1)N1CCN(C(=O)c2ccc(C(F)(F)F)cc2)CCC1=O (stereo unspecified) | – | 50.1µM | ? | – | – | –
